Data from PubChem BioAssay.

Experiment: inhibitors of poly I:C-induced TLR3 signaling, primary screen, cell-based, poly I:C stimulus, luciferase, 10K MLSCN set (AID 602277)
Conditions: HEK293-TLR3 RL24 IRF3 luciferase reporter, at 10 µM, active compounds read high;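 active means inhibition of the reporter signal at or above 50%; inactive means inhibition below 50%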

inhibition, inactive:
CC(C)(C)NC(=O)CSc1nnc(-c2ccccn2)n1-c1ccccc1 26.8%
O=C(COC(=O)c1cncc(Br)c1)NCCC1=CCCCC1 25.9%
COc1ccc(S(=O)(=O)Nc2ccccc2OC)cc1C 27.5%
Nc1nc2n(n1)C(c1cccc(Br)c1)CC(c1ccc(F)cc1)N2 (stereo not given) 15.8%
O=C(NC1CCCCC1)N(Cc1ccccc1)Cc1ccco1 11.3%
O=C(O)CCn1[nH]c(=O)ccc1=O 18%
COc1ccc(C(=O)Nc2ccccc2C(=O)NCCN2CCOCC2)cc1 -25.1%
CCc1ccccc1NC(=O)CCc1nc(-c2ccc(C)cc2)no1 47.2%
Cc1cc(NS(=O)(=O)c2ccc(NC(=O)Nc3ccc4c(c3)OCO4)cc2)no1 -20.7%
CCOC(=O)c1ccc(NC(=O)CSCc2ccco2)cc1 -14.9%
Cc1cc(NC(=O)CSc2nccn2-c2ccc(F)cc2)no1 3.73%
O=C(COC(=O)C1CC1)c1c[nH]c2ccccc12 -96.8%
O=C(CCS(=O)(=O)c1cccc2nonc12)Nc1cccc2c1CCCC2 5.02%
COc1cccc(NC(=O)N(Cc2ccco2)C(C)c2cccs2)c1 (stereo not given) 15.1%
Cc1csc2ncc(C(=O)N3CCc4ccccc43)c(=O)n12 39.2%
c1ccc(-c2ccccc2OCCn2cncn2)cc1 26%
COc1ccc(NC(=O)CN(c2ccc(C)cc2)S(C)(=O)=O)c(OC)c1 25.6%
O=C(OCC(=O)N1CCCC1)c1ccccc1OCc1ccccc1 6.16%
Cc1cc(NS(=O)(=O)c2ccc(NC(=O)COc3ccccc3C(C)C)cc2)no1 39.1%
CCN(CC)c1ccc(NC(=O)CN2CCN(CC(=O)Nc3ccccc3F)CC2)cc1 19.4%
COc1cc2[nH]c(=O)c(C(=O)NCCCN3CCCCC3)c(O)c2cc1OC -9.38%
Cn1c(NC(=O)c2ccccc2NC(=O)C(C)(C)C)nc2ccccc21 -25.9%
O=c1[nH]c2sc3c(c2c2nncn12)CCCC3 -10%
Cc1nnc(SCC(=O)NCCN2C(=O)CSC2=O)s1 19.5%
Cc1ccc(-c2nn(C)c(=O)c3ccccc23)cc1S(=O)(=O)NCCN1CCOCC1 3.02%
COc1cccc(Oc2cn[nH]c2-c2ccc(O)cc2O)c1 12.8%
COc1ccc(CCNC(=O)CCN2C(=O)C3CC=CCC3C2=O)cc1OC (stereo not given) -2.15%
c1ccc(-c2nnc(-c3ccco3)n2-c2ccccc2)cc1 20.5%
CCCCCCC1/C(=N/O)CCC1C(=O)OC (stereo not given) 10.1%
CCOc1ccc2[nH]c(=O)c(C(c3nnnn3Cc3ccco3)N3CCC(C)CC3)cc2c1 (stereo not given) 20.5%
CCS(=O)(=O)N1CCC(C(=O)NC2CCCCCCC2)CC1 -6.47%
Cc1occc1C(=O)Nc1nnc(C2CCCCC2)s1 -13.3%
NC(=O)c1ccccc1NC(=O)CN1CCOCC1 20.7%
CCOC(=O)C(CC)n1nc(C)n2c(cc3sccc32)c1=O (stereo not given) 19.7%
Cc1ccc(-c2noc(CCC(=O)N3CCN(c4cccc(C(F)(F)F)c4)CC3)n2)cc1 6.71%
Cc1cc(Br)ccc1NC(=O)CNC(=O)CSc1n[nH]c(N)n1 37.1%
O=C(C1CCCN(S(=O)(=O)c2cnc[nH]2)C1)N1CCN(c2ccc(Cl)cc2)CC1 (stereo not given) 0.571%
Cc1ccc(CCSCC(=O)O)cn1 0.219%
CCCc1nnc(NC(=O)CCC(=O)N2CCN(CCOc3ccc(C)cc3)CC2)s1 10.9%
CN1CCC(NC(=O)c2cccs2)CC1 33.8%
